From PubChem BioAssay AID1159506 (National Center for Advancing Translational Sciences (NCATS), 2015)
Whole data set: some 59,000 sequences, median the read-out near -0.00055, cut for the lowest 2% near -2. This excerpt belongs to a sample that is enriched for the lowest values.

Assay: Identification of proteins required for the processing of the EWS-FLI1 nascent transcript;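 also: robust z of luciferase light less the median z of siRNAs with the same seed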
Details: TC32 Ewing sarcoma NR0B1-luc vs CMV-luc (EWS-FLI1 target promoter against control promoter), 48 h; screened at 20 nM (by protocol)
Protocol: Ewing sarcoma (ES) cells depend on the EWS-FLI1 fusion transcription factor for cell survival. Using an assay of EWS-FLI1 activity and genome-wide siRNA screening we have identified proteins required for the processing of the EWS-FLI1 nascent transcript. Parallel genome-wide siRNA-mediated RNAi screens were conducted in Ewing sarcoma TC32 cell lines expressing a luciferase (luc) reporter protein driven by either the promoter of the EWS-FLI1 target gene NR0B1 (TC32-NR0B1-luc) or the CMV promoter (TC32-CMV-luc). Luciferase activity was assessed 48 hours post siRNA-transfection.
Twenty microl of serum-free media containing Lipofectamine RNAiMax (0.05 microl) was added to wells containing siRNA (0.8 pmol). Lipid and siRNA were allowed to complex for 45 min at ambient temperature before addition of 600 cells in RPMI-1640, 20% FBS to yield final transfection mixtures containing 20 nM siRNA in RPMI-1640, 10% FBS. Luciferase expression was measured using OneGlo (Promega, Madison, WI). The genome-wide screening campaign was conducted using Ambion's human genome library version 4.1 (Ambion, Austin TX). This library targets approximately 21000 human genes, three siRNAs per gene. Each siRNA is arrayed in an individual well of a 384-well plate. Parallel transfections were conducted in TC32-NR0B1-luc and TC32-CMV-luc cell lines and luciferase expression (OneGlo, Promega) was assayed 48 h later on a PerkinElmer Envision 2104 Multilabel plate reader (PerkinElmer, Waltham, MA). Qiagen's AllStars Negative control was incorporated on all screening plates for normalization (16 wells per plate). Qiagen, Germantown, MDsiGL4 was incorporated as a positive transfection control (16 wells per plate) on all plates. […] The raw luciferase data for the NR0B1- and CMV-luc screens were normalized and z-score-MAD transformed using standard methods (Chung et al., 2008). The miRNA-like seed sequence of every siRNA was determined and the median z-score for all siRNA sequences with the same seed sequence was calculated. This z-score was subtracted from the z-score associated with each siRNA with that seed sequence to generate a seed-adjusted z-score value (Z) that was used when the results for the three siRNAs corresponding to each gene were compared (Marine et al., 2012)

Sequence | seed-corrected z-score
AUCUUUAACCCGAAAGGUC against STRC | -3.57
UUUGAAAUCAACAUAGAGG against LINC00574 | -0.00543
AAGGAUAUGAAGGUAAUUC against ZNF518A | -0.0667
UGUAUUUGAAGACUUUCCC against ZNF485 | 0.182
UUAGAGUCAUGCAUGAGGG against MROH7 | -0.225
AUGGUAACGAGCUGAAUCC against TWF1 | 0.694
AGAUUUAUAAUAAUCCCAC against C11orf72 | 0.747
UUAGGUGCGCGGCUAACUG against COL9A3 | -2.65
UGCUAUAUCUAGAUGUUCC against RMDN2 | -0.178
UGAUCUGUGACUGCUCUUC against AP2M1 | -2.2
UUUCGAAUACCAGCUAUCC against KLHL7 | 0.0747
UCGGUUUUCCUCAAAAUGG against SESN1 | 0.94
AUAGGUUUGUGAUCCAACC against AAED1 | 0.186
UACUCGGUAAAUGUACUGG against ADH7 | 0.328
UAAUGUACACCACAUUGGG against FAM198B | -2.46
UUCUAUUUAGGAGAGCUUC against RPS16P10 | -1.32
UUUUGGGUGUGGACCUUGC against NPFF | 0.585
UACAGUAAUAGUGAGGCAG against GYPB | 2.32
AAGCUGAUAAUAGGCUUUC against DNAJA3 | -0.565
UCCCGGUCUGCAUUCUUCC against PHKA1P1 | -0.749
ACUGUUAUUCUUACGCUGG against CUL3 | -0.643
UCCGAAAGCACCACGAUGA against SIGIRR | 0.222

Sequence | seed-corrected z-score
UCAUAGUCCAGGGUAAGGC against LRP4 | -1.11
UUCCUUAGCAGGUAUCGCG against PDZD7 | 0.373
AUAGAUUAACCAUGUUUCC against KCNN3 | -0.34
UCAGCUCCAACUGAAGGUC against ID1 | 0.724
UCUCGAUUUAGCUUAGGCC against SKP2 | -0.249
UGUCCAGAUAAGGAGACGC against PINLYP | -1.21
UUUUGGACAGGACCGUUGG against SEC24A | 0.282
UCAUGAUCUAUGUAGCCCG against ODF3L1 | -2.53
UAUGGGUUUGUUAAAAGGC against FUT6 | -0.26
UCUUGAAUUGAGCAAGUCC against MGAT5 | 0.401
UCAUUGUUGAUUUGGUCUC against 3-Sep | 1.43
AGCUGUAUCCAUUAGGGUG against NTSR2 | 0.216
UUUGUGGUUAUUCUUUUAU against CDC42EP2 | -0.0752
UGUGAUGUUAGCAAUCUUC against TAS2R41 | -0.517
UUGUAGACGAGCUGGAUGC against ADAMTSL5 | -0.759
UAAGAUGAUCGUGAACUUG against RPL39L | 0.982
UGUGCUAUAAGAGAUCCAG against TANC2 | -0.454
AUCUUGUUCCGCAUGGUCU against AMOTL2 | 0.501
UAAGUUUAUAGUUGGGAAC against RPS25P6 | -0.0501
UCCUUAAUUUGAUAUUUGC against MAGEA8 | -0.105
UCCCUUCACAAAGAAAGAG against TLDC2 | 0.201
AUUCGGAUUUGGGUCGUGC against PCDHGB2 | 0.36

Sequence | seed-corrected z-score
UGAAUAUCAAGUUAGAUCC against OR5AK2 | 0.308
AAAGUCCCAAGUGCUAAGA against FAM180B | 2.95
AAUGAUCACACCUAAGCCC against USH2A | -3.89
UCUCUUAUGCAGCUUGUGG against SPTBN4 | 0.43
AUCCGCAUCAGUAACAUUG against CASQ1 | -0.835
UAUUCUAUUGGGUCACUGG against DYDC2 | 0.409
AUUAACAUAAUCUUGAUCC against CCNL2 | -4.87
UUCACGUUCAUUGCAGUCU against RAB5C | -1.4
UACAUGUCAAAUGAGCUCC against KIR2DL5B | -2.25
AGCUUUAUUCAGUCAGUGC against GPBAR1 | -0.579
UUUAGUUCUUCCCUUAUGG against PDGFC | -0.075
UUGCCUUCCAAGUUCUUUC against TNP2 | -0.491
UUCUUUGCACGAAUGUCCG against PRPF6 | -1.74
UUCUGAUUCUGCUUGUUGG against MPRIP | -2.12
UCCAUUAUCCCAAUAGACC against PGM2 | -0.182
AACGAAAUAAAAGCUGUCC against CFAP69 | -0.411
UAAGUAUAACCAUCUGUUC against OR6C2 | 0.149
UUUUUCUGAACUCUCGUCU against C1orf174 | -1.93
AUCGGAUACCGUGAGAUCC against OXA1L | 0.367
AUCGGCAAAGUAAUUCUGG against NECAB3 | 0.533
AAAGAGGUACUCACAGGGC against LGR6 | -0.878
UAUGUGCACACGGUCUUGA against NRN1 | -1.7

Sequence | seed-corrected z-score
UUAGAUACUCUGCAGGAUG against EPHA5 | 0.46
AAAUCAGUGGGAAAGAUCC against DENND3 | 1.04
UAUGUUGUGCGGCUCUCCC against SOX15 | -2.31
UGCUGUUCUGUGCUGUUCC against ARID5A | -2.31
UGACUGUUCACGGAAUUCU against TGM3 | -0.755
AUUCUGAUCUAGGCGAUGG against C5orf15 | -2.22
UCCGGAUACACUUCACUAC against ANXA6 | -0.467
UUACUGUCCAGAGCACUGA against SMARCD3 | -0.925
UAUGGGACAUCCUAAUCAC against KIAA0586 | -0.187
UUAGGGAAAGGUCCUCCUU against ELK1P1 | 0.104
UUUUCUACAGCUCUCACUC against CREB3 | -2.05
AGUAGAUACAGCUUCUUUC against CCDC50 | -0.915
UAUAGGUGUAGAUUACAGG against OR13G1 | -0.49
UUCUUUCGCAUUGCAAUGC against CMC2 | 0.187
UACGUUAAAAGGCAGGACA against CDKN2A | -0.998
UGACGUACCAGCACUGCGU against ADM2 | -13.6
UCACGAAGAGUUGCAACUG against ALB | -3.99
ACUAAUACUAAAUUCAACC against CSDE1 | 1.52
UUGGAGAUAAGGGUUCUUG against MSTO1 | -2.21
